Among the data in the supplement of paper PMC12024424 are growth reduction values, retold here.

Each structure is given as a SMILES string. Counter-ions that a name gives are not always drawn.

In the assay the test system is Staphylococcus aureus Sa2 (MRSA, cystic fibrosis isolate). Put plainly: growth reduction vs untreated control (OD550); higher = stronger antibacterial activity. The settings on record: 0.1 mM; 24 h. As to the method: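 Single-dose screen of the MedChem Express Drug Repurposing Library (0.1 mM, 1% DMSO) against planktonic MRSA S. aureus Sa2 (CF isolate) in TSB in 96-well plates, 37 °C aerobic, 24 h. Assays were run in triplicate and repeated twice.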
As to `Cc1cc2c(C(C)C)c(O)c(O)c(C=O)c2c(O)c1-c1c(C)cc2c(C(C)C)c(O)c(O)c(C=O)c2c1O` [Gossypol (acetic acid)], the growth reduction amounted to 99.3%. In the case of `Cc1cc2c(C(C)C)c(O)c(O)c(C=O)c2c(O)c1-c1c(C)cc2c(C(C)C)c(O)c(O)c(C=O)c2c1O` [(R)-(-)-Gossypol acetic acid] it was 96%; in that of `O=c1c2ccccc2[se]n1-c1ccccc1` [Ebselen], 99.8%. Take `c1ccc2c(c1)Sc1ccccc1N2CC1CN2CCC1CC2` (stereo not drawn) [Mequitazine]: the growth reduction is 99.3%. Regarding `O=C(O)c1nn(Cc2ccc(Cl)cc2Cl)c2ccccc12` [Lonidamine], the growth reduction is 90.9%. In the case of `COc1cccc2c1cc([N+](=O)[O-])c1c(C(=O)O)cc3c(c12)OCO3` [Aristolochic acid A] it was 95.3%; in that of `C[S+]([O-])CCCCN=C=S` (stereo not drawn) [Sulforaphane], 97.9%; in that of `Cc1cc2c(C(C)C)c(O)c(O)c(C=O)c2c(O)c1-c1c(C)cc2c(C(C)C)c(O)c(O)c(C=O)c2c1O` [Gossypol], 98.4%.

With `CCNC1=Nc2ccc(Cl)cc2C(C)(c2ccccc2)O1` (stereo not drawn) [Etifoxine], the growth reduction was found to be 100%. As for `Fc1ccc(C(OCCN2CCN(CCCc3ccccc3)CC2)c2ccc(F)cc2)cc1` [Vanoxerine (dihydrochloride)], the figure is 100%; as for `CC[C@H](C)C1O[C@]2(C=C[C@@H]1C)C[C@@H]1C[C@@H](C/C=C(\C)[C@@H](O[C@H]3C[C@H](OC)[C@@H](O[C@H]4C[C@H](OC)[C@H](NC)[C@H](C)O4)[C@H](C)O3)[C@@H](C)/C=C/C=C3\CO[C@@H]4[C@H](O)C(C)=C[C@@H](C(=O)O1)[C@]34O)O2` (stereo partly drawn) [Emamectin (Benzoate)], 98%; as for `O=C(CNC(=O)c1ccc(C2=NOC(c3cc(Cl)cc(C(F)(F)F)c3)(C(F)(F)F)C2)c2ccccc12)NCC(F)(F)F` (stereo not drawn) [Afoxolaner], 100%.

As to `O=c1[nH]c2ccccc2n1C1CCN(CCCC(c2ccc(F)cc2)c2ccc(F)cc2)CC1` [Pimozide], the growth reduction was 100%.
